Where “and” joins values, the source holds several entries; their conditions need not be identical. Identical values can stand only once. Inconclusive results are not listed. A structure can be active in one record and inactive in another. Calls of active or inactive are those of the source. The calls were made as follows: active = hit-call score of the fitted dose curve at least 0.9, where 1 is the maximum; inconclusive = response in the unintended direction; inactive = score below 0.9.
Tests used:
[1] = biological target: Cellular tumor antigen p53 (Homo sapiens) (UniProt P04637); assay: TOX21_p53_BLA_p2_ratio: Tox21 HCT-116 p53 Agonism Beta-lactamase Assay, Ratio, Phase 2 (AID 2283592)
Chain of Cellular tumor antigen p53 (Homo sapiens) (P04637 whole entry, looked up): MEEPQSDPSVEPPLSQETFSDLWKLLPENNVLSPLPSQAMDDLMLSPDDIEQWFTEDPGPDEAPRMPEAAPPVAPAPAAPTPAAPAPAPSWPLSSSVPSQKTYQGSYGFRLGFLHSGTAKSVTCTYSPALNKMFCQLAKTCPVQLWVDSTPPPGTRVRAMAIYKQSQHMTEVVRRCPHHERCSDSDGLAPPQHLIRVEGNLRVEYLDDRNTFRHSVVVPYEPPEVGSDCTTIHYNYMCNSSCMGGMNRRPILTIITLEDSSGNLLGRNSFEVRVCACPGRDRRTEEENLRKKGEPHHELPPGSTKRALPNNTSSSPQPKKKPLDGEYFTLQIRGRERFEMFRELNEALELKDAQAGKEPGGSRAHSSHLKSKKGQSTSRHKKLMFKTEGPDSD
Outline: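 Ratio endpoint: beta-lactamase cleavage of CCF4-AM, blue (460 nm) over green (530 nm). HCT116 reporter line; 16 h treatment, 37C; substrate 2 h RT.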

[2] = TOX21_p53_BLA_p3_viability: Viability Assessment in the Tox21 HCT-116 p53 Agonism Beta-lactamase Assay, Phase 3 (AID 2283593);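 also: cells exposed to compound for 16 h before reading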
Outline: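 HCT-116 cells (4000/well) rested 5 h at 37C, then got DMSO compounds by pin tool (217-fold dilution) for 16 h at 37C, 5% CO2. After the bla read, CellTiter-Glo was added and luminescence read at 30 min, room temperature.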

[3] = biological target: Cellular tumor antigen p53 (Homo sapiens) (UniProt P04637); assay: TOX21_p53_BLA_p3_ratio: Tox21 HCT-116 p53 Agonism Beta-lactamase Assay, Ratio, Phase 3 (AID 2283596)
Outline: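 Cells were seeded at 4000/well, rested 5 h at 37C, then dosed with DMSO compound solutions (217-fold dilution) for 16 h. CCF4-AM substrate was loaded for 2 h at room temperature, and the 460/530 nm emission ratio was fitted for gain of signal versus DMSO.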

[4] = TOX21_p53_BLA_p4_viability: Viability Assessment in the Tox21 HCT-116 p53 Agonism Beta-lactamase Assay, Phase 4 (AID 2283597);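 also: hits lower the luminescence signal meaning cytotoxicity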
Outline: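 Cytotoxicity was inferred from loss of CellTiter-Glo luminescence. HCT116 cells had been dosed with compounds after 5 h plating, incubated 16 h at 37C and 5% CO2, and exposed to the CCF4-AM substrate for 2 h.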

[5] = biological target: Cellular tumor antigen p53 (Homo sapiens) (UniProt P04637); assay: TOX21_p53_BLA_p5_ratio: Tox21 HCT-116 p53 Agonism Beta-lactamase Assay, Ratio, Phase 5 (AID 2283599)
Outline: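 HCT-116 cells carrying a p53-inducible beta-lactamase reporter were seeded at 4000 cells/well and dosed after 5 h with compound in DMSO (217-fold dilution). After 16 h at 37C, CCF4-AM substrate was added for 2 h, and the 460/530 nm emission ratio was scored as gain-of-signal versus DMSO.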

[6] = TOX21_p53_BLA_p5_viability: Viability Assessment in the Tox21 HCT-116 p53 Agonism Beta-lactamase Assay, Phase 5 (AID 2283600)
Outline: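 Luciferase-coupled ATP quantitation of cells treated for 16 h (37C, 5% CO2) with test chemicals delivered in DMSO via a 217-fold dilution; 4000 cells/well; reagent incubated 30 min at room temperature before luminescence reading.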

[7] = TOX21_p53_BLA_p2_viability: Viability Assessment in the Tox21 HCT-116 p53 Agonism Beta-lactamase Assay, Phase 2 (AID 2283591);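 also: compound exposure lasted 16 h at 37 °C; actives lower the ATP signal meaning cytotoxicity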
Outline: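 HCT-116 p53-bla cells (4000/well) rested 5 h at 37C, then received compounds in DMSO (217-fold dilution) for 16 h at 37C, 5% CO2. After the CCF4 read, CellTiter-Glo was added; ATP luminescence was read after 30 min at room temperature.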

[8] = biological target: Cellular tumor antigen p53 (Homo sapiens) (UniProt P04637); assay: TOX21_p53_BLA_p4_ratio: Tox21 HCT-116 p53 Agonism Beta-lactamase Assay, Ratio, Phase 4 (AID 2283601)
Outline: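 HCT116 cells carrying an inducible beta-lactamase reporter were plated at 4000 cells/well, rested 5 h, then exposed to compounds in DMSO (217-fold dilution) for 16 h at 37C. CCF4-AM substrate was loaded 2 h at room temperature; 460/530 nm emission ratio scored gain-of-signal versus DMSO.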

Measured: AC50

CNC(=O)Oc1c(C(C)(C)C)cc(C)cc1C(C)(C)C
inactive: [1] | [2]

Cc1cc(Cl)ccc1N=CN(C)C
not listed: [7] | [8]
inactive: all other assays above

C=CCN(C1=NCCN1)c1c(Cl)cccc1Cl
inactive: [7] | [5]

CCCCCCI
not listed: [7]
inactive: all other assays above

CN(C)CCCCCCN(C)C
inactive: [7] | [6] | [8]

N#CNC#N
inactive: [7] | [4] | [6] | [8]

CCCSC(=O)Cl
inactive: [7] | [6] | [8]

Cc1cccc(N)c1C
inactive: [7] | [4] | [5] | [6] | [8]

CCCCN=C=O
inactive: [1] | [2] | [3] | [4]

CNC(C)(C)Cc1ccccc1
inactive: [7] | [5] | [6] | [8]

C[C@@H]1[C@@H]2Cc3ccc(O)cc3[C@@]1(C)CCN2CC1CC1
inactive: [7] | [6] | [8]

N#CC(C#N)=Cc1ccc(O)c(O)c1
not listed: [7]
inactive: all other assays above

S=C(SSC(=S)N1CCCCC1)N1CCCCC1
not listed: [7]
inactive: all other assays above

ClC(Cl)=C(Cl)Cl
inactive: [7] | [4] | [5] | [6] | [8]

O=C(Cl)c1ccccc1
not listed: [7]
inactive: all other assays above

C[C@]12CC[C@H](OS(=O)(=O)O)CC1=CC[C@@H]1[C@@H]2CC[C@]2(C)C(=O)CC[C@@H]12
not listed: [7]
inactive: all other assays above

C=CC(=C)C
inactive: [7] | [6]

CNC(C)CC1CCCCC1 (stereo not given)
inactive: [1] | [2] | [3] | [4] | [5]

N[C@@H]1C[C@H]1c1ccccc1
inactive: [1] | [2] | [3] | [4] | [5]

CCCCCCCCCCCCCCn1cc[n+](C)c1
active: [1] 6.74 µM and 2.12 µM | [2] 10.3 µM and 77.3 µM | [3] 14 µM and 6.93 µM | [4] 598 nM and 40 µM | [5] 49.6 µM and 39.7 µM | [6] 86.2 µM and 46.2 µM | [8] 63.9 µM and 63.4 µM
inactive: [1] | [2] | [3] | [4] | [6] | [8]

ClC(Br)Br
not listed: [7]
inactive: all other assays above

Brc1ccccc1
inactive: [7] | [4] | [6]

CCN(CC)CCOC(=O)C(C)(c1ccccc1)c1ccccc1
inactive: [7] | [4] | [5]

CNC(C)Cc1ccccc1 (stereo not given)
inactive: [1] | [2] | [3]

O=C1C=C2C=C[C@@H]3C[C@@]2(O1)[C@H]1CCCCN31
inactive: [1] | [2] | [3] | [4] | [5]

[Cl][Hg][c]1ccccc1
active: [1] 0.553 µM | [2] 2.88 µM | [3] 8.93 µM | [4] 624 nM | [5] 10.9 µM | [6] 2.95 µM | [8] 672 nM

COC1=CC=C2[C@H]3Cc4ccc(OC)c5c4[C@@]2(CCN3C)[C@H]1O5
not listed: [7]
inactive: all other assays above

Oc1ccc2c3c1O[C@H]1[C@@H](O)C=C[C@H]4[C@H](C2)NCC[C@@]341
not listed: [7] | [8]
inactive: all other assays above

Nc1cc(Cl)ccc1Cl
not listed: [7]
inactive: all other assays above

Fc1ccc(C(OCCN2CCN(CCCc3ccccc3)CC2)c2ccc(F)cc2)cc1
active: [1] 33.7 µM | [2] 31 µM | [3] 24.9 µM | [4] 25100 nM | [5] 40.4 µM

BrCC(Br)(Br)Br
active: [1] 84.7 µM | [3] 13.1 µM
not listed: [7]
inactive: all other assays above

CCCCCCCCCCCCCC[P+](CCCCCC)(CCCCCC)CCCCCC
inactive: [1] | [4]
active: [1] 59.6 µM and 51.8 µM | [2] 46.3 µM and 28.9 µM | [3] 67.4 µM and 50.1 µM and 7.15 µM | [4] 34.3 µM and 20.3 µM | [6] 32.3 µM and 26.6 µM | [8] 66 µM and 48.6 µM

CCN(C(C)=O)c1cccc(-c2ccnc3c(C#N)cnn23)c1
inactive: [7] | [5] | [6] | [8]

c1ccc(C2(c3ccccc3)CC2C2=NCCN2)cc1 (stereo not given)
inactive: [7] | [6]
